Most compounds without a hit are left out; they make up all but 3.3% or so of the library.
Sm TGR block = qHTS Assay for the Inhibitors of Schistosoma Mansoni Peroxiredoxins; Schistosoma mansoni thioredoxin glutathione reductase (TGR), Q962Y6; purified TGR, DTNB reduction, TNB absorbance 405 nm; Potency, µM (titrated, usually from 114 µM), for the others: at the top dose activity change, negative = inhibition, hits mostly inhibitors; 360,000 compounds, 3% hits; further: nearly all actives have a fitted effect of over 60% in size
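TGR 20 nM + NADPH 100 uM (dispensed conc.), cpd preinc 15 min RT; start with NADPH (500 uM addition) then DTNB (15 mM addition). Kinetic TNB absorbance, 405 nm filter. Four-parameter Hill fit across titration.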
AmpC no deterg = qHTS Inhibitors of AmpC Beta-Lactamase (assay without detergent). P00811. AmpC nitrocefin hydrolysis, absorbance 480 nm, 0.0001% Triton. Potency, µM (highest dose often 57.1 µM), for the others: at the highest dose activity change, negative = inhibition, usual class: inhibitors. 330,000 compounds, 0.52% hits;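 further: plate controls were no compound for no effect and no enzyme for full effect; nearly all actives have a fitted effect of over 20% in size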
Target sequence (P00811 whole entry, looked up): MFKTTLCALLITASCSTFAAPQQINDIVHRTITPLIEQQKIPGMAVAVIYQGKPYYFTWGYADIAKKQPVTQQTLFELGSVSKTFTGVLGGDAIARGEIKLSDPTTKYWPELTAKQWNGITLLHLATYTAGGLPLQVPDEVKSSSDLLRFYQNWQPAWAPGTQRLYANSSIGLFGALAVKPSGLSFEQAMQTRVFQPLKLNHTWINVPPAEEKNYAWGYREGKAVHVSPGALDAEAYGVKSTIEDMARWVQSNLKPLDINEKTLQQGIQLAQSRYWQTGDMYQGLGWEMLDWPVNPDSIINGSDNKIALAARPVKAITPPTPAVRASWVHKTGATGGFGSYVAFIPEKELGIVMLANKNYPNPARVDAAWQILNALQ
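AmpC (5.3 nM in the dispensed reagent) in 20 mM phosphate pH 7.0 with 0.01% (detergent screen) or 0.0001% Triton X-100 was preincubated with compounds for 15 min at room temperature. Nitrocefin was then added from an 800 uM solution, and hydrolysis was followed at 480 nm.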
AmpC inh detg = qHTS Inhibitors of AmpC Beta-Lactamase (assay with detergent) | P00811 | AmpC hydrolysis of nitrocefin, absorbance 480 nm, 0.01% Triton | Potency, µM (top dose mostly 114 µM), for the others: at the highest dose activity change, negative = inhibition, usual class: inhibitors | 370,000 compounds, 0.041% hits | AID 485294, 2010;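 further: 0% = no-compound wells and -100% = no-enzyme wells; nearly all actives have a fitted effect of over 25% in size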
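20 mM phosphate pH 7.0 + 0.01% (detergent screen) or 0.0001% Triton X-100; 5.3 nM AmpC reagent; cpd preinc 15 min RT; nitrocefin (800 uM stock) to start; A480 q20 s × 4 min; Activity was normalised to no-enzyme and no-compound control wells.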
Starred values were filed as active, the others as inactive; ? = inconclusive; / = not tested or not shown. The call rests on the fitted dose curve; in most records, active means well fitted curve in the direction sought with a large enough effect; inconclusive means small, poorly fitted or top-dose-only effect, or another doubt; inactive means no such curve, though single readings can be large; an effect the other way counts as inactive or inconclusive. Unless noted, on the % scale 0 is the no-effect control and ±100 the full control effect; potency means the concentration at half of the fitted maximal effect.

SMILES	Sm TGR block	AmpC no deterg	AmpC inh detg
COc1ccccc1CNC(=O)c1ccc(N2CCCC2)c(NC(=O)NCc2ccc(F)cc2)c1	8.8%	/	7.6%
CC(=O)c1c(C)oc2c(Br)cc(NS(=O)(=O)c3ccc(Br)cc3)cc12	5.62µM*	/	4.0%
CCc1nn(CC(=O)NCCCN(CC(C)C)CC(C)C)c(=O)c2cc3sc(C)cc3n12	-0.4%	/	-0.2%
COc1ccc(Nc2nc(N)nc(CN3CCOCC3)n2)cc1	0.0%	-27.2%	?
Cc1ccc(Cn2c(CCNC(=O)C(C)C)nc3ccccc32)cc1	-4.6%	/	17.8%
CCCC(=O)Nc1ccc(Cl)c(NC(=O)c2cccnc2)c1	4.0%	0.159µM*	-3.0%
CCc1ccc2c(CSc3nnnn3C)cc(=O)oc2c1	-6.9%	-16.8%	-3.3%
CC1CCN(C(=O)CSc2c3c(nc4cc(Cl)ccc24)CCCC3)CC1	-2.5%	/	8.1%
Cc1oc(C)c2c(=O)cc(-c3ccc4c(c3)OCO4)cc(OC(=O)c3ccccc3Br)c12	44.7µM*	/	-0.1%
O=C(OC(C(=O)NCc1ccccc1)c1ccccc1)c1ccco1 (configuration not stated)	6.0%	-43.5%	-7.3%
CC(=O)n1cc([C@H]2C=C(C(=O)NCc3ccccc3)O[C@@H](OCc3ccc(CO)cc3)C2)c2ccccc21	?	27.8%	7.3%
CCOC(=O)C(=CNNc1c(C)csc1C(=O)OC)C(=O)OCC	56.2µM*	42.5%	-2.7%
O=C(CCl)N1c2ccccc2OCC1c1ccccc1 (configuration not stated)	3.16µM*	-9.0%	0.9%
Nc1nc(SCc2ccccc2Cl)nc2nc3c(cc12)CCCC3	9.0%	-27.5%	-0.9%
CN(Cc1ccccc1)C(=O)C1CCN(S(=O)(=O)c2cc([N+](=O)[O-])ccc2Cl)CC1	6.9%	-3.9%	-2.4%
O=C(Cc1ccc(Cl)cc1)NCCc1csc2nc(-c3ccccc3F)nn12	-9.6%	/	-0.8%
COc1cccc(NC(=O)CCN2CCN(C)CC2)c1	-25.3%	-20.5%	1.4%
CCOC(=O)C1(C(=O)O)NC(=O)CC1c1ccccc1 (configuration not stated)	-22.4%	-17.5%	?
O=C(CNc1cc(S(=O)(=O)N2CCCC2)ccc1OCC(F)(F)F)Nc1ccc(SC(F)F)cc1	3.8%	-21.7%	14.9%
Cc1ccc2oc3c(c(=O)c2c1)C(c1cccc(O)c1)N(c1ccccn1)C3=O (configuration not stated)	3.3%	3.55µM*	-5.1%
COc1ccccc1/C=C/C(=O)NCC(=O)N/N=C/c1ccccc1	-2.3%	-18.0%	-7.0%
CN(C)c1ccc(NC(=O)CSCc2nc3c(nnn3Cc3ccc(F)cc3)c(=O)[nH]2)cc1	44.7µM*	-22.1%	-2.3%
CCOC(=O)c1c(C)oc2c1c(C=NCc1ccccn1)c(O)c1ccccc12	?	20.7%	0.2%
CCOC(=O)Cc1csc(NC(=O)CS(=O)(=O)Cc2ccccc2)n1	-1.2%	-29.3%	?
O=C(C1=C(O)C(=O)N(CC2CCCO2)C1c1cccnc1)c1ccco1 (configuration not stated)	?	-16.2%	?
SMILES	Sm TGR block	AmpC no deterg	AmpC inh detg
O=C(c1ccc(F)cc1)N1CCOC(c2nc(-c3ccc(F)cc3)no2)C1 (configuration not stated)	-4.2%	8.3%	-4.3%
Cc1cc(NC(=O)CSc2nc(Cc3ccccc3)c(C)[nH]2)no1	35.5µM*	-13.0%	1.3%
Cc1ccc(SCC(=O)Nc2ccc3oc(-c4cccc(Cl)c4)nc3c2)cc1	?	/	9.2%
NC(=S)N/N=C/c1ccc(-c2cc(Cl)cc(Cl)c2)o1	?	/	-1.7%
Nc1nonc1-c1nc2ccccc2n1CC(=O)N/N=C/c1ccc(-c2cccc(C(=O)O)c2)o1	50.1µM*	-18.7%	-11.2%
COc1ccc(Nc2nc(-c3ccccc3O)nc3ccccc23)cc1	1.6%	2µM*	0.1%
Cc1ccc(C)c2sc(N3CCN(C(=O)c4ccco4)CC3)nc12	56.2µM*	/	5.4%
CCCCNC(=O)c1ccccc1Cl	0.6%	-8.8%	-25.0%
CCC(C)N1C(=O)/C(=C\c2ccc(N3CCCCCC3)cc2)C(=O)NC1=S (configuration not stated)	?	-22.8%	-4.7%
COc1cc(CNc2ccc3c(c2)CCC3)cc(OC)c1O	0.316µM*	1.1%	-0.7%
COCCNC(=O)CSc1nnc2[nH]c(=O)cc(C)n12	-118.0%	/	-2.1%
Cc1ccc(-c2cc(-c3ccc(F)cc3)nc(N)c2C#N)o1	5.62µM*	-52.4%	2.2%
O=C1/C(=C\c2ccco2)SC(=S)N1C1CCCCC1	39.8µM*	-56.9%	?
O=C(NNS(=O)(=O)c1ccc(Cl)cc1)NC1CCCCC1	-29.1%	-20.6%	-8.7%
CCN1CCN(Cc2nc3c(c(=O)[nH]c(=O)n3C)n2Cc2ccccc2Cl)CC1	-0.2%	-21.5%	?
Cc1ccc(C(=O)N/C(=C/c2ccco2)C(=O)Nc2cccc(C)c2)cc1	?	-51.5%	-10.0%
O=C(CSc1nccn1-c1cccc(Cl)c1)Nc1cccc(C(F)(F)F)c1	9.4%	/	7.3%
CC(Sc1nnc(C2CC2)n1-c1ccccc1)C(=O)N1CCCC1 (configuration not stated)	31.6µM*	1.1%	-1.5%
Cc1ccc(Oc2ncnc(N)c2[N+](=O)[O-])cc1C	0.1%	-20.1%	0.5%
Cc1ccc(NC(=O)CCc2ccc(C)o2)c(C)c1	-9.4%	0.5%	0.2%
CCOC(=O)C1=C(C)OC(N)=C(C#N)C1c1cccs1 (configuration not stated)	?	-31.9%	1.9%
NC(=O)c1ccccc1OCC(=O)Nc1cccnc1Cl	0.1%	-9.4%	?
C=CCn1c(SCC(=O)NC(=O)NCc2ccco2)nc2sc(CC)cc2c1=O	-27.5%	-21.0%	-10.6%
CCN1CCN(CCOc2cccc(Oc3ccccc3)c2)CC1	/	38.1%	1.4%
C/C=C(\C)C(=O)N1CC2(CC(c3cccc(NC(=O)CC(c4ccccc4)c4ccccc4)c3)=NO2)C[C@H]1C(N)=O (some centres not stated)	0.0%	174.1%	4.3%
SMILES	Sm TGR block	AmpC no deterg	AmpC inh detg
COc1ccc(C(=O)N2CCCN(C)CC2)cc1S(=O)(=O)N(C)Cc1ccccc1	35.5µM*	25.6%	0.3%
C/C=C\C=C/C(=O)Nc1cccc(C2=NOC3(C2)C[C@@H](C(N)=O)N(C(=O)[C@H]2CCC(=O)N2)C3)c1 (some centres not stated)	3.55µM*	37.0%	-0.5%
CCCCn1c(SCC(=O)Nc2cccc(OC)c2)nc2c(sc3ccccc32)c1=O	11.6%	/	9.2%
CCc1ccccc1NC(=O)CNC(=O)c1ccccc1OCc1c(C)noc1C	3.3%	6.4%	-6.5%
N=C1/C(=C/c2ccc(-c3cccc(C(=O)O)c3)o2)C(=O)N=C2SC(CC(=O)N3CCOCC3)=NN12	-1.2%	-6.1%	-1.3%
CN(C)CCNc1oc(COc2cccc(Cl)c2)nc1C#N	35.5µM*	3.5%	-20.0%
CCc1nc(N2CCN(C(=O)CCl)CC2)c2c3c(sc2n1)CC(C)CC3 (configuration not stated)	15.8µM*	107.5%	6.2%
COc1ccc(NC(=O)CSc2nncn3c2cc2oc(C)cc23)cc1OC	-13.8%	/	0.9%

Source: PubChem
